Measured values published in the supplement of paper PMC10646978.
± gives the standard deviation.

Tests used:
Conditions in all cases: modulator concentration 10 µM
[1] = test system: RAW-Dual (murine macrophage reporter line); experiment: NF-kB reporter (SEAP) activity fold change vs agonist alone; higher = enhanced NF-kB activity
Procedure, shortened: (§1)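 In 384-well plates holding 50 000 RAW-Dual murine macrophage reporter cells per well, compound at 10 μM final was pre-incubated for 1 hour at 37 °C, after which a PRR agonist was added overnight. Supernatant SEAP read with QUANTI-Blue at 620 nm absorbance reported NF-κB, and Lucia luciferase read with QUANTI-Luc luminescence reported IRF. Fold change values come from dividing each reporter signal by the mean of agonist-only control wells on the same plate, averaged over replicate plates with propagated errors.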

[2] = test system: RAW-Dual (murine macrophage reporter line); experiment: IRF reporter (Lucia luciferase) activity fold change vs agonist alone; higher = enhanced IRF activity
Procedure, shortened: as §1

[3] = test system: RAW-Dual (murine macrophage reporter line); experiment: viability score (confluency relative to resting cells, overnight) (fraction); higher = more viable, active = viable (0.7 or more)
Procedure, shortened: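 Confluency was the readout: RAW-Dual macrophages were imaged with IncuCyte after an overnight exposure to compound at 10 μM final. IncuCyte software produced two masks over all imaged wells. The viability score expresses confluency against resting cells, and both masks had to exceed 70% of resting cells for a compound to meet the cutoff.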

[4] = agonist: CpG ODN 1826 0.5 ug/mL

Row | SMILES | NF-kB reporter [1, 4] | NF-kB reporter ([1]; agonist: LPS 0.1 ug/mL) | NF-kB reporter ([1]; agonist: MPLA […]) | IRF reporter ([2]; agonist: 3'3'-cGAMP 10 ug/mL) | IRF reporter ([2]; agonist: LPS 0.1 ug/mL) | IRF reporter ([2]; agonist: MPLA […]) | viability score [3]
1 | Cc1ccc(S(=O)(=O)n2nnc3ccccc32)cc1C | 1.07 ± 0.11 | 1.04 ± 0.092 | 0.991 ± 0.034 | 0.928 ± 0.059 | 0.982 ± 0.14 | 1 ± 0.23 | 1 (active)
2 | CSCCC(NC(C)=O)C(=O)N1CCc2nc3ccc(Cl)cn3c(=O)c2C1 (centres undefined) | 1.42 ± 0.35 | 0.918 ± 0.047 | 1.06 ± 0.12 | 1.01 ± 0.043 | 1.24 ± 0.17 | 1.29 ± 0.21 | 0.986 (active)
3 | CCCOc1cccc(C(=O)Nc2scc(-c3ccccc3)c2C(=O)OC(C)C)c1 | 1.79 ± 0.35 | 1.24 ± 0.16 | 2.23 ± 0.46 | 0.635 ± 0.056 | 0.66 ± 0.22 | 0.65 ± 0.041 | 0.883 (active)
4 | COc1ccc(CN2CCN(C(c3ccc(F)cc3)c3ccc(F)cc3)CC2)c(OC)c1OC.Cl.Cl | 0.742 ± 0.032 | 0.927 ± 0.084 | 0.916 ± 0.049 | 0.604 ± 0.038 | 1.02 ± 0.24 | 1.17 ± 0.47 | 0.985 (active)
5 | O=C(Nc1ccc(S(=O)(=O)Nc2nccs2)cc1)c1c(F)cccc1F | 0.984 ± 0.1 | 1.02 ± 0.058 | 0.922 ± 0.06 | 0.982 ± 0.026 | 1.52 ± 0.23 | 1.14 ± 0.1 | 1.01 (active)
6 | CN1CCN(C(CNC(=O)c2ccccc2Br)c2ccc(F)cc2)CC1 (centres undefined) | 0.878 ± 0.047 | 0.967 ± 0.12 | 0.944 ± 0.13 | 1.03 ± 0.053 | 1.06 ± 0.093 | 0.936 ± 0.34 | 1.01 (active)
7 | CCOC(=O)C1=C(C)NC(C)=C(C(=O)OCC)C1c1ccc(Cl)c(Cl)c1 | 0.693 ± 0.23 | 0.996 ± 0.078 | 0.832 ± 0.079 | 1.05 ± 0.045 | 1.19 ± 0.19 | 1.37 ± 0.29 | 0.998 (active)
8 | CC(=O)SCC(Cc1ccccc1)C(=O)NCC(=O)OCc1ccccc1 (centres undefined) | 1.01 ± 0.075 | 0.997 ± 0.07 | 0.99 ± 0.045 | 0.967 ± 0.08 | 0.76 ± 0.027 | 0.785 ± 0.087 | 1 (active)
9 | COc1cc2c(cc1OC)CC(=O)N(CCCN(C)C[C@H]1Cc3cc(OC)c(OC)cc31)CC2.Cl | 0.713 ± 0.056 | 0.855 ± 0.07 | 1.06 ± 0.097 | 0.962 ± 0.05 | 1.41 ± 0.11 | 1.57 ± 0.18 | 1.01 (active)
10 | CNCC[C@H](Oc1cccc2ccccc12)c1cccs1.Cl | 0.377 ± 0.037 | 0.925 ± 0.1 | 1.29 ± 0.069 | 1.41 ± 0.1 | 1.16 ± 0.18 | 1.24 ± 0.31 | 0.323 (inactive)
11 | O=C1CN(/N=C/c2ccc([N+](=O)[O-])o2)C(=O)N1 | 1.13 ± 0.27 | 1.14 ± 0.087 | 0.87 ± 0.068 | 0.821 ± 0.029 | 1.21 ± 0.16 | 1.14 ± 0.17 | 0.994 (active)
12 | CN(C)CCOC(c1ccccc1)c1ccccc1.Cl | 1.12 ± 0.16 | 1.11 ± 0.089 | 0.985 ± 0.11 | 0.791 ± 0.029 | 1.17 ± 0.1 | 1.03 ± 0.12 | 0.999 (active)
13 | C[C@H](Oc1ccc(S(C)(=O)=O)cc1C(=O)N1CCN(c2ncc(C(F)(F)F)cc2F)CC1)C(F)(F)F | 0.902 ± 0.073 | 0.807 ± 0.11 | 0.936 ± 0.056 | 0.821 ± 0.074 | 1.03 ± 0.038 | 0.706 ± 0.15 | 1 (active)
14 | N#Cc1c(N=Cc2ccc(Br)cc2)sc2c1CCCC2 | 0.782 ± 0.075 | 1 ± 0.067 | 0.964 ± 0.033 | 0.896 ± 0.14 | 0.96 ± 0.041 | 1 ± 0.077 | 1 (active)
15 | O=S(=O)(c1cccc2ccccc12)n1cnc2ccccc21 | 1.1 ± 0.084 | 1.06 ± 0.11 | 0.998 ± 0.1 | 0.944 ± 0.089 | 1.26 ± 0.25 | 1.33 ± 0.26 | 1.01 (active)
16 | CNc1ccc([N+](=O)[O-])cc1-n1cnc(-c2ccc([N+](=O)[O-])cc2)c1 | 0.853 ± 0.068 | 0.807 ± 0.038 | 1.37 ± 0.12 | 1.02 ± 0.046 | 1.41 ± 0.082 | 1.58 ± 0.15 | 1.02 (active)
17 | CC12CC3CC(C)(C1)CC(CNC(=O)c1ccc([N+](=O)[O-])cc1)(C3)C2 | 1.1 ± 0.1 | 0.895 ± 0.065 | 0.957 ± 0.09 | 0.999 ± 0.032 | 1.38 ± 0.22 | 1.48 ± 0.37 | 1 (active)
18 | O=c1sn(-c2cccc3ccccc23)c(=O)n1Cc1ccccc1 | 0.647 ± 0.1 | 0.501 ± 0.15 | 0.653 ± 0.044 | 0.473 ± 0.016 | 0.441 ± 0.14 | 0.81 ± 0.12 | 0.181 (inactive)
19 | O=S1(=O)N=C(NN=Cc2ccccc2O)c2ccccc21 | 1 ± 0.081 | 0.95 ± 0.14 | 1.1 ± 0.12 | 1 ± 0.049 | 1.25 ± 0.16 | 1.46 ± 0.25 | 1.03 (active)
20 | CC1=C(C(=O)OC2CCCCC2)C(c2ccc(N(C)C)cc2)C2=C(CC(C)(C)CC2=O)N1 (centres undefined) | 0.767 ± 0.12 | 0.697 ± 0.08 | 1.16 ± 0.1 | 0.843 ± 0.083 | 0.943 ± 0.071 | 1.04 ± 0.22 | 1 (active)
21 | COC(=O)c1ccc(N2C(=O)c3ccc(Oc4cccc([N+](=O)[O-])c4)cc3C2=O)cc1 | 0.969 ± 0.085 | 0.923 ± 0.079 | 1.06 ± 0.11 | 0.994 ± 0.031 | 1.33 ± 0.17 | 1.71 ± 0.19 | 1.02 (active)
22 | COc1ccc(C(C)=NNC(=O)Nc2ccccc2)c(OC)c1 | 0.92 ± 0.083 | 0.865 ± 0.092 | 0.932 ± 0.088 | 1.02 ± 0.063 | 1.26 ± 0.2 | 1.4 ± 0.27 | 1.01 (active)
23 | CS(=O)(=O)c1cccc(C[C@H](NC(=O)c2c(Cl)cc3c(c2Cl)CCN(C(=O)c2ccc4ccoc4c2)C3)C(=O)O)c1 | 1.12 ± 0.17 | 1.22 ± 0.23 | 1.97 ± 1.1 | 1.07 ± 0.084 | 1.37 ± 0.41 | 1.31 ± 0.1 | 0.983 (active)
24 | CN(C)C/C=C/C(=O)Nc1cc2c(Nc3ccc(F)c(Cl)c3)ncnc2cc1O[C@H]1CCOC1 | 0.0842 ± 0.0066 | 0.28 ± 0.053 | 0.266 ± 0.033 | 0.0559 ± 0.0049 | 0.0747 ± 0.015 | 0.0463 ± 0.0039 | 0.56 (inactive)
25 | COc1ccc(NC(=O)Cc2cn(Cc3ccccc3)c3ccccc23)cc1OC | 0.629 ± 0.035 | 1.2 ± 0.096 | 1.57 ± 0.13 | 0.701 ± 0.032 | 1.24 ± 0.27 | 1.39 ± 0.4 | 0.96 (active)
26 | CC(=O)ON=C1C(C)=C(C#N)C2C1C2(C)C (centres undefined) | 1.2 ± 0.096 | 1.01 ± 0.26 | 0.874 ± 0.32 | 0.718 ± 0.18 | 0.871 ± 0.25 | 0.857 ± 0.33 | 1.01 (active)
27 | CNC(=O)[C@H](Cc1ccccc1)NC(=O)[C@H](CC(C)C)[C@H](CSc1cccs1)C(=O)NO | 1.23 ± 0.093 | 1.22 ± 0.13 | 1.01 ± 0.048 | 0.96 ± 0.15 | 1.05 ± 0.15 | 0.947 ± 0.28 | 0.999 (active)
